Measured values published in PubChem BioAssay (NCI).
Compounds without any hit were thinned out: in the full panel of roughly 83,000, 20% have a hit.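 Testing used 96-well plates and a 48-hour single-concentration exposure. Example: -40 means 40% of the starting cells died.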 Active and inactive are the calls of the source. Rule for the calls: active = growth percent below 10; inactive = the rest.

Key:
Test in all cases: NCI-60 one-dose screen, 48 h (100 = growth as untreated, 0 = no growth, -100 = all killed)
Settings in all cases: 10 µM unless noted
SR leukemia = test system: SR leukemia
RPMI-8226 leukemia = test system: RPMI-8226 leukemia
OVCAR-8 ovarian = test system: OVCAR-8 ovarian
OVCAR-5 ovarian = test system: OVCAR-5 ovarian
OVCAR-4 ovarian = test system: OVCAR-4 ovarian
SK-OV-3 ovarian = test system: SK-OV-3 ovarian
IGROV1 ovarian = test system: IGROV1 ovarian
OVCAR-3 ovarian = test system: OVCAR-3 ovarian
HS 578T breast = test system: HS 578T breast
NCI/ADR-RES ovarian = test system: NCI/ADR-RES ovarian
T-47D breast = test system: T-47D breast
BT-549 breast = test system: BT-549 breast
MDA-MB-435 melanoma = test system: MDA-MB-435 melanoma
SW-620 colon = test system: SW-620 colon
MCF7 breast = test system: MCF7 breast
HCT-116 colon = test system: HCT-116 colon
HCC-2998 colon = test system: HCC-2998 colon
KM12 colon = test system: KM12 colon

Measured: growth

Cc1ccc(-c2nc([P+](c3ccccc3)(c3ccccc3)c3ccccc3)c(Nc3ccccc3)o2)cc1
active: SR leukemia -27.1% | RPMI-8226 leukemia -50.4% | OVCAR-8 ovarian -21.5% | OVCAR-5 ovarian 8.46% | OVCAR-4 ovarian -5.24% | SK-OV-3 ovarian -9.23% | OVCAR-3 ovarian -12.1% | HS 578T breast -31.1% | NCI/ADR-RES ovarian -3.38% | T-47D breast 8.18% | BT-549 breast 2.14% | MDA-MB-435 melanoma -32.9% | SW-620 colon -29.9% | MCF7 breast 0.233% | HCT-116 colon -22.2% | HCC-2998 colon -51.5% | KM12 colon -35.1%
inactive: IGROV1 ovarian 15%

N#CC1=C(N)Oc2c(sc3c(Br)cccc23)C1c1ccccn1 (centres undefined)
inactive: SR leukemia 12.7% | RPMI-8226 leukemia 30% | OVCAR-8 ovarian 53.8% | OVCAR-5 ovarian 72% | OVCAR-4 ovarian 88.6% | SK-OV-3 ovarian 27.2% | IGROV1 ovarian 43.1% | OVCAR-3 ovarian 14.3% | HS 578T breast 45.5% | NCI/ADR-RES ovarian 14.6% | T-47D breast 34.3% | BT-549 breast 31.4% | MDA-MB-435 melanoma 77.4% | SW-620 colon 34.8% | MCF7 breast 18.8% | HCT-116 colon 27.9% | HCC-2998 colon 72.9% | KM12 colon 34.9%

COC(=O)c1nc(-c2ccc(C)cc2)oc1S(=O)(=O)c1ccc(Cl)cc1
active: SR leukemia -15.7%
inactive: RPMI-8226 leukemia 81.2% | OVCAR-8 ovarian 94.2% | OVCAR-5 ovarian 96.3% | OVCAR-4 ovarian 100% | SK-OV-3 ovarian 97.4% | IGROV1 ovarian 89.3% | OVCAR-3 ovarian 107% | HS 578T breast 105% | NCI/ADR-RES ovarian 105% | T-47D breast 88.6% | BT-549 breast 83.4% | MDA-MB-435 melanoma 107% | SW-620 colon 80% | MCF7 breast 89.8% | HCT-116 colon 77.7% | HCC-2998 colon 112% | KM12 colon 116%

COc1ccc(-c2ccccc2)cc1-c1c(Nc2cc(Cl)cc(Cl)c2O)c(=O)c1=O
active: SK-OV-3 ovarian -10.8% | OVCAR-3 ovarian 5.32% | HS 578T breast 3.42% | NCI/ADR-RES ovarian 1.38% | T-47D breast -8.93% | MDA-MB-435 melanoma -4.35% | MCF7 breast 5.24% | KM12 colon 7.85%
inactive: SR leukemia 23.2% | RPMI-8226 leukemia 25.4% | OVCAR-8 ovarian 12.3% | OVCAR-5 ovarian 28.7% | OVCAR-4 ovarian 16.8% | IGROV1 ovarian 31% | BT-549 breast 19.7% | SW-620 colon 17.5% | HCT-116 colon 11.2% | HCC-2998 colon 13.8%

CCCCCCCCCCCCCCCCCCn1cc(COc2ccc(C=O)cc2)nn1
inactive: SR leukemia 85.6% | RPMI-8226 leukemia 95.3% | OVCAR-8 ovarian 102% | OVCAR-5 ovarian 120% | OVCAR-4 ovarian 103% | SK-OV-3 ovarian 91.3% | IGROV1 ovarian 103% | OVCAR-3 ovarian 96.8% | HS 578T breast 110% | NCI/ADR-RES ovarian 96.4% | T-47D breast 88.6% | BT-549 breast 100% | MDA-MB-435 melanoma 109% | SW-620 colon 104% | MCF7 breast 92.8% | HCT-116 colon 76.8% | HCC-2998 colon 99.8% | KM12 colon 86.3%

COc1ccc(-c2[nH]c3ccccc3c2-c2ccc(OC)cc2)cc1
inactive: RPMI-8226 leukemia 24.1% | OVCAR-8 ovarian 86.1% | OVCAR-5 ovarian 62.6% | OVCAR-4 ovarian 61% | SK-OV-3 ovarian 61.7% | IGROV1 ovarian 88.2% | OVCAR-3 ovarian 12.9% | HS 578T breast 49.5% | NCI/ADR-RES ovarian 36.2% | T-47D breast 41.1% | BT-549 breast 90.9% | SW-620 colon 37.1% | MCF7 breast 16.2% | HCT-116 colon 24.4% | HCC-2998 colon 32.3% | KM12 colon 16.6%
active: SR leukemia 6.13% | MDA-MB-435 melanoma -33.1%

COc1ccc(/C=N\Nc2nc(SCC(C)C)nc(-c3ccc(OC)cc3)c2C#N)cc1
active: OVCAR-4 ovarian -60.3% | SK-OV-3 ovarian -16.6% | IGROV1 ovarian -16.3% | OVCAR-3 ovarian 9.64% | HS 578T breast 8.52% | HCT-116 colon 2.29%
inactive: SR leukemia 50.3% | RPMI-8226 leukemia 54.6% | OVCAR-8 ovarian 39.2% | OVCAR-5 ovarian 55.5% | NCI/ADR-RES ovarian 42.2% | T-47D breast 16.2% | BT-549 breast 110% | MDA-MB-435 melanoma 68.5% | SW-620 colon 51% | MCF7 breast 59.3% | HCC-2998 colon 64.2% | KM12 colon 62.6%

Cc1[nH]c(C(=O)Nc2nc3ccc(NC(=O)CCN)cc3s2)c(Cl)c1Cl
active: SR leukemia 6.56%
inactive: RPMI-8226 leukemia 78.4% | OVCAR-8 ovarian 56.1% | OVCAR-5 ovarian 92.5% | OVCAR-4 ovarian 44.8% | SK-OV-3 ovarian 107% | IGROV1 ovarian 68.4% | OVCAR-3 ovarian 77.3% | HS 578T breast 90.8% | NCI/ADR-RES ovarian 58.4% | T-47D breast 54.8% | BT-549 breast 88.9% | MDA-MB-435 melanoma 91.3% | SW-620 colon 43.7% | MCF7 breast 52.3% | HCT-116 colon 59.9% | HCC-2998 colon 96.4% | KM12 colon 90.3%
